Measured values published in PubChem BioAssay.
Where “and” joins values, the source holds several entries; their conditions need not be identical. Equal entries are not always repeated. Calls of active or inactive are those of the source.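 The calls were made as follows, unless noted: active = thallium flux through the channel raised or lowered by more than 3 SD from vehicle-only wells, actives on both sides; inactive = the rest.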

What was measured:
[1] = test system: Hepatitis C virus NS3 helicase; assay: HCV NS3 helicase inhibitors, primary screen, biochemical, fluorescence polarization, NIH Clinical Collection (AID 743270; call rule not given here); settings: NS3 helicase binding to Cy5-dT15 DNA, stronger effect = higher value, concentration not given here
[2] = target: Single-stranded DNA-binding protein (Escherichia coli (strain K12)) (UniProt P0AGE0); assay: E. coli SSB displacement from DNA, counter-screen for HCV NS3 helicase inhibitor project, biochemical, fluorescence polarization, NIH Clinical Collection (AID 743271; in the data active = inhibition above about 28%); settings: stronger effect = higher value, concentration not given here
[3] = fluorescence interference in NS3h assay format, artefact control for HCV NS3 helicase inhibitor project, biochemical, NIH Clinical Collection (AID 743272; call rule not given here;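 also: HCV NS3 helicase with a Cy5 labelled single stranded DNA probe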); settings: fluorescence interference counterscreen, stronger effect = lower value
[4] = stimulators of nuclear beta-catenin in C2C12, primary screen, imaging, WNT3A-conditioned medium, mouse C2C12, NPC library (AID 1117326; in the data active = nuclear beta-catenin stimulation mostly above about 4.2%, no sharp cut-off; inactive = mostly below about 10%); settings: stronger effect = higher value
[5] = stimulators of insulin release from INS-1E, primary screen, cell-based, 5 mM glucose, NPC library (AID 1117329;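 active = compound raises insulin release from rat beta cells at 5 mM glucose, no numeric limit stated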); settings: rat INS-1E insulin secretion, at 10 µM, stronger effect = higher value
[6] = growth inhibition of GSK3B-pretreated HCT116 cells – cell-based, CellTiter-Glo, 0.2 to 20 µM (AID 1117336;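 active = compounds lowering colon cancer cell viability after pretreatment blocking the GSK3B kinase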); settings: HCT116 viability after GSK3B inhibitor, at 20 µM, stronger effect = higher value
[7] = inhibition of endothelial tube formation, primary screen, imaging, VEGF stimulated, CD31 staining, tube area, NPC library (AID 1117340;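 active = compound that reduces growth-factor-driven endothelial tube area in a mixed cell culture, no cutoff stated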); settings: VEGF-stimulated ADSC/ECFC co-culture, at 10 µM, stronger effect = higher value
[8] = glucagon-like peptide 1 release enhancers, primary assay, NCI-H716 cell line, NPC library (AID 1117341;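 active = compound raises GLP1 secretion from the human gut endocrine cells, with no numeric limit stated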); settings: NCI-H716 cells, at 10 µM, stronger effect = higher value
[9] = HCT116 colon cancer cell growth inhibition, primary screen, CellTiter-Glo luminescence, NPC library (AID 1117342;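 active = compounds that lower survival of HCT116 colon cancer cells in the luminescence readout, no numeric limit stated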); settings: at 20 µM (top of the series)
[10] = CellTiter-Glo luminescent readout of SW480 viability loss, NPC library primary (AID 1117343;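 active = compounds that lower viability of the colon cancer cells in the luminescence readout, with no numeric limit stated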); settings: CellTiter-Glo luminescence; at 20 µM (top of the series)
[11] = decreased DLD-1 cellular survival, CellTiter-Glo luminescent readout, NPC compound collection, primary HTS (AID 1117346;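 active = compounds that lower survival of DLD-1 colon cancer cells in the luminescence readout, no cutoff given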); settings: DLD-1 viability, CellTiter-Glo luminescence; at 20 µM (top of the series)
[12] = target: 6-phosphogluconate dehydrogenase, decarboxylating (Homo sapiens) (UniProt P52209); assay: 6PGD enzyme inhibitors, primary screen, biochemical, human, recombinant enzyme, NADPH absorbance (AID 1159550;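 active = at least 20% inhibition of 6-phosphogluconate dehydrogenase activity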); settings: recombinant 6PGD, NADPH absorbance 341 nm; at 10 µM; stronger effect = higher value
[13] = differential killing of epithelial or mesenchymal cells, primary screen, imaging, PC-3E GFP, TEM4-18 mCherry, co-culture (AID 1345086;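 active = compounds killing one labelled cell type while sparing the other, by normalised counts and ratio limits, not self-fluorescent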;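 as to all read-outs here: cells exposed to compound for 72 h before imaging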;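 as to red/green cell ratio (normalised): normalised mesenchymal count divided by normalised epithelial count so high means epithelial killing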); settings: imaging cell counts, at 1 µM; for red/green cell ratio (normalised): actives lie on both sides, counts scaled to control wells, 1 = unselective
[14] = sensitizers of A549 cells to miR-34 induction, primary screen, imaging, A549 dox-inducible miR-34, nuclei and caspase counts (AID 1347080); settings: A549 miR-34 inducible, Hoechst nuclei count, 48 h; measured here: total cells without miR-34 induction
[15] = survival rescue of mitochondrial mutant cells in low glucose, primary screen, MELAS cybrids, Rieske KO mouse fibroblasts, CellTiter-Glo (AID 1508586;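 active = mean z-score across replicates of 1.96 or higher in either the MELAS or the Rieske mutant cell line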;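 also: z relative to plate mean and SD of compound and empty wells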)
[16] = target: NAD(+) hydrolase SARM1 (Homo sapiens) (UniProt Q6SZW1); assay: SARM1 TIR NADase inhibitors, cell lysate, NAD-Glo luminescence (AID 1508614;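 active = compound whose remaining NAD level is above about 45 nM, limit read from the data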;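 also: higher remaining NAD means stronger inhibition of SARM1 NADase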); settings: SAM-TIR HEK293T lysate NADase, at 1 µM, stronger effect = higher value
[17] = target: Mitogen-activated protein kinase 7 (Homo sapiens) (UniProt Q13164); assay: ERK5 transactivation activators in reporter cells, primary screen, cell-based, HTS (AID 1508626;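 active = luciferase signal above three times the same-plate solvent-only control wells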;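 also: luciferase driven by Gal4-ERK5 fusion binding five Gal4 sites before minimal TATA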); settings: HeLa Gal4-ERK5 transactivation, 18 h, at 5 µM, stronger effect = higher value
F380Y = assay: modulators of BK channel variants, profiling panel, selectivity assay, cell-based, U2OS BacMam, thallium flux, beta subunits (AID 1259406); settings: at 30 µM;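 also: initial slope of Thallos dye fluorescence rise after thallium is added; log ratio against the mean of 0.3% DMSO vehicle wells on the same plate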
F380Y/beta2Delta = assay: as above; settings: at 30 µM
[18] = target: Calcium-activated potassium channel subunit alpha-1 (Homo sapiens) + Leucine-rich repeat-containing protein 26 (Homo sapiens) (UniProt Q12791+Q2I0M4); assay: as above; settings: F380Y/Slo1WT/gamma1, at 30 µM
[19] = measured here: epithelial PC-3E GFP cell survival
[20] = measured here: mesenchymal TEM4-18 mCherry cell survival
[21] = MELAS cybrid survival, CellTiter-Glo 48 h, stronger effect = higher value
[22] = Rieske KO mouse fibroblast survival, CellTiter-Glo 72 h

Sequence of Calcium-activated potassium channel subunit alpha-1 (Homo sapiens) + Leucine-rich repeat-containing protein 26 (Homo sapiens) (Q2I0M4 whole entry, looked up, one chain of several): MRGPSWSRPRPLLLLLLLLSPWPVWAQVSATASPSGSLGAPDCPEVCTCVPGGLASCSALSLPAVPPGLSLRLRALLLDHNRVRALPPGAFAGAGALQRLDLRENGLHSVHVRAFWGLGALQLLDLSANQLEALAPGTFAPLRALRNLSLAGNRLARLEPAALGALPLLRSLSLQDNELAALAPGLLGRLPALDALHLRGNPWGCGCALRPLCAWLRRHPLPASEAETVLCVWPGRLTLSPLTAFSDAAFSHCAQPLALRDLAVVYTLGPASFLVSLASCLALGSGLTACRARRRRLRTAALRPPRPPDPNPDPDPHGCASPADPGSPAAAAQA
Sequence of 6-phosphogluconate dehydrogenase, decarboxylating (Homo sapiens) (P52209 whole entry, looked up): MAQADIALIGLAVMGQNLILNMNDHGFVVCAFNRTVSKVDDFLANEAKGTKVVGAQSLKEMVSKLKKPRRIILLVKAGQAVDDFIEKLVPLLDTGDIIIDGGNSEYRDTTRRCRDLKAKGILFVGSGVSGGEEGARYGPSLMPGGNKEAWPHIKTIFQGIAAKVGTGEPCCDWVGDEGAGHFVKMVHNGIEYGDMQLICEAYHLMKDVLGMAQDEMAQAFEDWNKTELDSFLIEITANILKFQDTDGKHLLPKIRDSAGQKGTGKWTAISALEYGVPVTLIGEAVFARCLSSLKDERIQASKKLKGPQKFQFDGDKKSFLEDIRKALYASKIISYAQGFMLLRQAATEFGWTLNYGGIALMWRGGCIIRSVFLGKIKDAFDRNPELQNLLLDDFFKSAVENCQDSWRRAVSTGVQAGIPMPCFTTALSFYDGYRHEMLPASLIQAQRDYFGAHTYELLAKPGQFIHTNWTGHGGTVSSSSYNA
Sequence of Mitogen-activated protein kinase 7 (Homo sapiens) (Q13164 whole entry, looked up, the tested form may be a part): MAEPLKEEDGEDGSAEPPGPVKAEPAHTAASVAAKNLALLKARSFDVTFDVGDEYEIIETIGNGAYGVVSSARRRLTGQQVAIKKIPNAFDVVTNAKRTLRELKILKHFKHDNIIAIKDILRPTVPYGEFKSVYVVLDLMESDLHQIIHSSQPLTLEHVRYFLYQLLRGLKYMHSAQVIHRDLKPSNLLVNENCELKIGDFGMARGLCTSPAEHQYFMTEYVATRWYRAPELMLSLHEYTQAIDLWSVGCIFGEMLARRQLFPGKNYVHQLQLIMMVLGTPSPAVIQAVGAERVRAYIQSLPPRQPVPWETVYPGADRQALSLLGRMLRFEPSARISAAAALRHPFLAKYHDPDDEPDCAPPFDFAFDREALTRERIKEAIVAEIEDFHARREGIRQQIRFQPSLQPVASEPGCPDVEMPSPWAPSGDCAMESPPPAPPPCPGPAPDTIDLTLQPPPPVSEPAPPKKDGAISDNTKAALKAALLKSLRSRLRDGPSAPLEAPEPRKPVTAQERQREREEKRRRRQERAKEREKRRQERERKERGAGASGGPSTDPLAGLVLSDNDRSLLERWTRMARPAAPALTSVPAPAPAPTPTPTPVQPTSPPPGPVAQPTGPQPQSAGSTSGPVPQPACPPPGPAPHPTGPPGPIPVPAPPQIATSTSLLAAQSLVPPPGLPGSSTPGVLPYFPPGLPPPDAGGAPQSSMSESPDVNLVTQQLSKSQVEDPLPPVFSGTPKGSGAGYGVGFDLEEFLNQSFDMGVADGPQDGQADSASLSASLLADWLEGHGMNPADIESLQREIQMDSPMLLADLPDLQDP
Sequence of NAD(+) hydrolase SARM1 (Homo sapiens) (Q6SZW1 whole entry, looked up, the tested form may be a part): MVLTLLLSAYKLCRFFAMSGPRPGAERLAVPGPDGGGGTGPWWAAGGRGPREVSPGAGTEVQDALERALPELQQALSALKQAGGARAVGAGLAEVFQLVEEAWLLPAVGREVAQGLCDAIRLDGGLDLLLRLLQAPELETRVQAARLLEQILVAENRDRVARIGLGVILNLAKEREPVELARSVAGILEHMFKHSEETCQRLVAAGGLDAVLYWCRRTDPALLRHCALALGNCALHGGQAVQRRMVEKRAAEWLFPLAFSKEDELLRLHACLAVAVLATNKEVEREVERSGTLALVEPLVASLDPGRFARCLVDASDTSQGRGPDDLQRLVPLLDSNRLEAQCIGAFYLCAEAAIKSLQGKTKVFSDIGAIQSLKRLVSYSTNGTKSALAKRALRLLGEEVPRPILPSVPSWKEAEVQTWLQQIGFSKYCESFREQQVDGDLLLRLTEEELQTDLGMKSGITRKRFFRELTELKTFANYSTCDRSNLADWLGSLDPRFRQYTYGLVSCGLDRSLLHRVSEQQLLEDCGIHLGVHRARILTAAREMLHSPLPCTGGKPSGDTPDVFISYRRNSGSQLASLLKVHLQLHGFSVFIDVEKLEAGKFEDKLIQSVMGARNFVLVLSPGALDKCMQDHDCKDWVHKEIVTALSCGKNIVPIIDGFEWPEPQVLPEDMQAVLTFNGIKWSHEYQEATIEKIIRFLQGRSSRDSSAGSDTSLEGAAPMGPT

SMILES: CC(C)(C)NCC(O)c1cc(O)cc(O)c1 (centres undefined)
- inhibition [1]: -2.27% (inactive)
- inhibition [2]: -3.53% (inactive)
- fluorescence ratio [3]: 1.04 (inactive)
- nuclear beta-catenin stimulation ([4]; at 10 µM): 1.5% (inactive)
- nuclear beta-catenin stimulation ([4]; stimulation, at 2 µM): 3.1%
- insulin secretion stimulation [5]: -1% (inactive)
- viability decrease [6]: -25.1% (inactive)
- tube area decrease [7]: -9.7% (inactive)
- GLP1 secretion stimulation [8]: 1.4% (inactive)
- inhibition of viability [9]: 3.9% (inactive)
- viability decrease (inhibition) [10]: 20.2% (inactive)
- viability decrease (inhibition) [11]: -3.5% (inactive)
- inhibition [12]: -13.6% (inactive)
- red/green cell ratio (normalised) [13]: 1.28 (inactive)
- normalised cell number [13, 19]: 0.91
- normalised cell number [13, 20]: 1.16
- cell count [14]: 10100 and 11300 and 12600
- z-score [15, 21]: -0.672 (inactive)
- z-score [15, 22]: -0.203
- remaining NAD [16]: 10 nM (inactive)
- luciferase signal [17]: 108 AU (inactive)
- log fold change Tl+ flux (F380Y): 0.00388 (inactive)
- log fold change Tl+ flux (F380Y/beta2Delta): 0.0185 (inactive)
- log fold change Tl+ flux [18]: 0.00552 (inactive)

SMILES: CC(=O)Nc1nnc(S(N)(=O)=O)s1
- inhibition [1]: -1.36% (inactive)
- inhibition [2]: -2% (inactive)
- fluorescence ratio [3]: 0.98 (inactive)
- nuclear beta-catenin stimulation ([4]; at 10 µM): 0.1% (inactive)
- nuclear beta-catenin stimulation ([4]; stimulation, at 2 µM): -0.2%
- insulin secretion stimulation [5]: -1.1% (inactive)
- viability decrease [6]: -1.8% (inactive)
- tube area decrease [7]: -16.7% (inactive)
- GLP1 secretion stimulation [8]: 1.4% (inactive)
- inhibition of viability [9]: 1.7% (inactive)
- viability decrease (inhibition) [10]: 31.5% (inactive)
- viability decrease (inhibition) [11]: 6.2% (inactive)
- inhibition [12]: -4.83% (inactive)
- red/green cell ratio (normalised) [13]: 1.26 (inactive)
- normalised cell number [13, 19]: 0.92
- normalised cell number [13, 20]: 1.17
- z-score [15, 21]: -0.627 (inactive)
- z-score [15, 22]: 0.11
- remaining NAD [16]: 10 nM (inactive)
- luciferase signal [17]: 44 AU (inactive)
- log fold change Tl+ flux (F380Y): 0.0439 (inactive)
- log fold change Tl+ flux (F380Y/beta2Delta): 0.0368 (inactive)
- log fold change Tl+ flux [18]: -0.0199 (inactive)

SMILES: Cc1ccc(Cl)c(Nc2ccccc2C(=O)O)c1Cl
- inhibition [1]: 0.45% (inactive)
- inhibition [2]: -0.48% (inactive)
- fluorescence ratio [3]: 1 (inactive)
- nuclear beta-catenin stimulation ([4]; at 10 µM): 0.5% (inactive)
- nuclear beta-catenin stimulation ([4]; stimulation, at 2 µM): 1.2%
- insulin secretion stimulation [5]: -1.1% (inactive)
- viability decrease [6]: 8.4% (inactive)
- tube area decrease [7]: 22.9% (inactive)
- GLP1 secretion stimulation [8]: 5% (inactive)
- inhibition of viability [9]: 35.8% (inactive)
- viability decrease (inhibition) [10]: 58.5% (active)
- viability decrease (inhibition) [11]: 78.5% (active)
- inhibition [12]: 7.02% (inactive)
- red/green cell ratio (normalised) [13]: 0.98 (inactive)
- normalised cell number [13, 19]: 0.92
- normalised cell number [13, 20]: 0.9
- z-score [15, 21]: -0.277 (inactive) and 0.657 (inactive)
- z-score [15, 22]: -0.131 and 0.573
- remaining NAD [16]: 10 nM (inactive)
- luciferase signal [17]: 48 AU (inactive)
- log fold change Tl+ flux (F380Y): 0.212 (active)
- log fold change Tl+ flux (F380Y/beta2Delta): 0.243 (active)
- log fold change Tl+ flux [18]: 0.122 (active)

SMILES: CCN(CC)CCNC(=O)c1ccc(N)cc1
- nuclear beta-catenin stimulation ([4]; at 10 µM): 1.2% (inactive)
- nuclear beta-catenin stimulation ([4]; stimulation, at 2 µM): 2.4%
- insulin secretion stimulation [5]: 1.1% (inactive)
- viability decrease [6]: 1.4% (inactive)
- tube area decrease [7]: 8.7% (inactive)
- GLP1 secretion stimulation [8]: 2.8% (inactive)
- inhibition of viability [9]: 15.3% (inactive)
- viability decrease (inhibition) [10]: -11.5% (inactive)
- viability decrease (inhibition) [11]: -4.7% (inactive)
- inhibition [12]: 13.2% (inactive)
- red/green cell ratio (normalised) [13]: 0.9 (inactive)
- normalised cell number [13, 19]: 0.66
- normalised cell number [13, 20]: 0.59
- z-score [15, 21]: -0.241 (inactive) and -0.159 (inactive) and 0.703 (inactive)
- z-score [15, 22]: -0.144 and -0.31 and 0.675
- remaining NAD [16]: 10 nM (inactive)
- luciferase signal [17]: 56 AU (inactive)
- log fold change Tl+ flux (F380Y): -0.0589 (inactive)
- log fold change Tl+ flux (F380Y/beta2Delta): 0.0202 (inactive)
- log fold change Tl+ flux [18]: 0.0259 (inactive)

SMILES: CSc1ccc2c(c1)N(CCC1CCCCN1C)c1ccccc1S2 (centres undefined)
- inhibition [1]: -5% (inactive)
- inhibition [2]: 0.29% (inactive)
- fluorescence ratio [3]: 0.85 (inactive)
- nuclear beta-catenin stimulation ([4]; at 10 µM): 22.9% (inactive)
- nuclear beta-catenin stimulation ([4]; stimulation, at 2 µM): 1.6%
- insulin secretion stimulation [5]: 5.6% (inactive)
- viability decrease [6]: 110% (active)
- tube area decrease [7]: 103% (active)
- GLP1 secretion stimulation [8]: 12.4% (inactive)
- inhibition of viability [9]: 112% (active)
- viability decrease (inhibition) [10]: 133% (active)
- viability decrease (inhibition) [11]: 101% (active)
- inhibition [12]: -1.24% (inactive)
- red/green cell ratio (normalised) [13]: 1.09 (inactive)
- normalised cell number [13, 19]: 0.88
- normalised cell number [13, 20]: 0.96
- z-score [15, 21]: -1.63 (inactive) and -1.09
- z-score [15, 22]: 0.0893 and 2.14
- remaining NAD [16]: 10 nM (inactive)
- luciferase signal [17]: 40 AU (inactive)
- log fold change Tl+ flux (F380Y): 0.0395 (inactive)
- log fold change Tl+ flux (F380Y/beta2Delta): 0.193 (active)
- log fold change Tl+ flux [18]: 0.0351 (inactive)

SMILES: Cc1nc2ccccn2c(=O)c1CCN1CCC(C(=O)c2ccc(F)cc2)CC1
- inhibition [1]: 5.94% (inactive)
- inhibition [2]: 3.75% (inactive)
- fluorescence ratio [3]: 0.93 (inactive)
- nuclear beta-catenin stimulation ([4]; at 10 µM): -0.7% (inactive)
- nuclear beta-catenin stimulation ([4]; stimulation, at 2 µM): -2.4%
- insulin secretion stimulation [5]: 3.35% (inactive)
- viability decrease [6]: 24.3% (inactive)
- tube area decrease [7]: 6% (inactive)
- GLP1 secretion stimulation [8]: 10.6% (inactive)
- inhibition of viability [9]: 67.9% (active)
- viability decrease (inhibition) [10]: 30.7% (inactive)
- viability decrease (inhibition) [11]: 11.5% (inactive)
- inhibition [12]: 0.157% (inactive)
- red/green cell ratio (normalised) [13]: 1.29 (inactive)
- normalised cell number [13, 19]: 0.87
- normalised cell number [13, 20]: 1.12
- z-score [15, 21]: -0.0109 (inactive)
- z-score [15, 22]: -0.116
- remaining NAD [16]: 10 nM (inactive)
- luciferase signal [17]: 52 AU (inactive)
- log fold change Tl+ flux (F380Y): 0.00566 (inactive)
- log fold change Tl+ flux (F380Y/beta2Delta): -0.00369 (inactive)
- log fold change Tl+ flux [18]: -0.0679 (inactive)

SMILES: CC(C)[N+](C)(CCOC(=O)C1c2ccccc2Oc2ccccc21)C(C)C
- inhibition [1]: -1.36% (inactive)
- inhibition [2]: 0.29% (inactive)
- fluorescence ratio [3]: 0.96 (inactive)
- nuclear beta-catenin stimulation ([4]; at 10 µM): 1.3% (inactive)
- nuclear beta-catenin stimulation ([4]; stimulation, at 2 µM): 3.3%
- insulin secretion stimulation [5]: 0.2% (inactive)
- viability decrease [6]: -14.9% (inactive)
- tube area decrease [7]: 9.2% (inactive)
- GLP1 secretion stimulation [8]: 0.4% (inactive)
- inhibition of viability [9]: 6.7% (inactive)
- viability decrease (inhibition) [10]: -1.5% (inactive)
- viability decrease (inhibition) [11]: -16.9% (inactive)
- inhibition [12]: 6.27% (inactive)
- red/green cell ratio (normalised) [13]: 1.27 (inactive)
- normalised cell number [13, 19]: 1.02
- normalised cell number [13, 20]: 1.3
- z-score [15, 21]: 0.349 (inactive)
- z-score [15, 22]: 0.213
- remaining NAD [16]: 10 nM (inactive)
- luciferase signal [17]: 48 AU (inactive)
- log fold change Tl+ flux (F380Y): 0.0202 (inactive)
- log fold change Tl+ flux (F380Y/beta2Delta): 0.0277 (inactive)
- log fold change Tl+ flux [18]: -0.0355 (inactive)
